# From PubChem BioAssay
# A selection: hits, their analogues and other compounds. The true share with any hit is near 3.5%.
# GDH-TPI counter – GDH-TPI coupling enzyme inhibitors, primary screen, artefact control for M. tuberculosis FBA inhibitor project, biochemical, absorbance, full deck; GDH-TPI coupled enzyme counterscreen, NADH absorbance; inhibition, % at 4.8 µM; actives 1.2% (n = 360,000); AID 588335, 2011; in the data active = inhibition above about 30%;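 also: 0% = DMSO wells and 100% = wells lacking the enzyme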
# Rv3671c protease – Rv3671c serine protease inhibitors, primary screen, biochemical, fluorescence polarization, M. tuberculosis H37Rv. actives 0.048% (n = 320,000). inhibition, % at 5.96 µM. AID 2606, 2010; in the data active = inhibition above about 38%;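 also: extracellular domain of Rv3671c used as enzyme; 0% = enzyme with DMSO and 100% = no enzyme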
# Target sequence (P9WHR9 whole entry, looked up, the tested form may be a part): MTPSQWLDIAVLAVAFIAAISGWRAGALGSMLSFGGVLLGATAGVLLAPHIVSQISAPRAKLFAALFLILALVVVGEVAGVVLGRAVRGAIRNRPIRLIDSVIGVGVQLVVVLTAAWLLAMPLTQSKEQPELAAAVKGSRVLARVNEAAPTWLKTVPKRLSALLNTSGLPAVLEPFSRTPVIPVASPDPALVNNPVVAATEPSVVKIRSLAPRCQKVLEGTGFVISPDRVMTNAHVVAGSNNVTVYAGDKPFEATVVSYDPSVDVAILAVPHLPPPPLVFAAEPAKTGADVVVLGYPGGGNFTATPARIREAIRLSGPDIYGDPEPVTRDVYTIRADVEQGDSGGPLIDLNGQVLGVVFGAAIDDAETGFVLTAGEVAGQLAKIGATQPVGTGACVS
# Mtb FBA inh – Mtb FBA enzyme inhibitors, primary screen, biochemical, fluorescence, strain H37Rv; Fructose-bisphosphate aldolase (Mycobacterium tuberculosis (strain ATCC 25618 / H37Rv)), …; purified M. tuberculosis FBA, fluorescence read-out; inhibition, % at 1 µM; actives 2.3% (n = 360,000); AID 588726, 2011; in the data active = inhibition above about 27%;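 also: 0% = vehicle and 100% = reference inhibitor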
# Mtb hypoxia inh – PubChem AID 1159583; M. tuberculosis hypoxia-regulated fluorescent reporter, fluorescence; fluorescence inhibition, % (no concentration beside the values); actives 0.1% (n = 300,000); in the data active = fluorescence inhibition mostly above about 23%, no sharp cut-off; inactive = mostly below about 17%
# Mtb UGM inh – M. tuberculosis UGM enzyme inhibitors, primary screen, biochemical, fluorescence polarization, single point. purified UGM, fluorescence polarization probe displacement. actives 0.06% (n = 320,000). UDP-galactopyranose mutase (Mycobacterium tuberculosis (strain ATCC 25618 / H37Rv)), …. inhibition, % at 10 µM; in the data active = inhibition above about 10%, passing the limit was not always enough
# FadD28 binding – inhibitors of FadD28 bisubstrate probe binding, primary screen, biochemical, fluorescence polarization, single point. Mycobacterium tuberculosis FadD28 fatty-acid-AMP ligase. inhibition, % at 12.5 µM. actives 0.22% (n = 360,000); in the data active = inhibition above about 8.5%, passing the limit was not always enough
# Numbers without * were called inactive; . = no result shown; + = active, no number.
SMILES,GDH-TPI counter,Rv3671c protease,Mtb FBA inh,Mtb hypoxia inh,Mtb UGM inh,FadD28 binding
O=[N+]([O-])c1cc([N+](=O)[O-])c2oc(-c3ccccc3)c(Br)c2c1O,21.0,.,-10.7,4.9,.,26.1*
CCN1c2ccccc2-c2nc3ccccc3n2C1c1ccncc1 (configuration not stated),12.4,2.8,13.6,0.1,-0.7,-4.1
CCOc1ccccc1OCCCC(=O)N1CCN(S(=O)(=O)c2ccc(Cl)cc2)CC1,5.6,-2.7,-1.3,9.8,-1.5,-2.6
O=C(NCCCNCCCNC(=O)c1ccc(C=NO)nc1)c1ccc(C=NO)nc1,.,.,.,2.5,.,.
Cn1c(C(=O)NCCC2=CCCCC2)cc2c(=O)n3ccccc3nc21,4.1,-0.7,113.6*,10.3,1.5,-0.3
ON=C1CCC/C1=C\c1ccco1,.,.,.,5.1,.,.
COC(=O)C1=CN(Cc2ccc(OC)c(OC)c2)C=C(C(=O)OC)C1c1cccc(OC)c1OC,10.8,-7.1,139.9*,9.1,0.9,-0.7
Cc1ccc(NC(=O)C2CCN(S(=O)(=O)c3c(C)noc3/C=C/N(C)C)CC2)cc1,45.3*,-12.9,0.4,3.8,3.5,-1.0
CN1C(=O)C(=Cc2ccc(N3CCCCCC3)cc2)C(=O)N(C)C1=O,54.5*,-17.9,4.0,6.5,-0.7,-1.6
Cc1cccc(/C=N/NC(=O)Cc2cccs2)c1,-11.5,10.8,0.9,.,1.5,-2.4
CNc1nnc(-c2ccc(N(C)C)cc2)s1,45.8*,-2.2,+,0.1,-0.7,-0.6
C=CCCC(Cc1ccc(F)cc1)C(=O)OC(CNC(=O)C(CC=C)CC(=O)N(CCO)Cc1ccccc1)c1ccccc1 (configuration not stated),.,.,.,13.7,.,.
Cc1ccc(NC(=O)C(=O)NCc2ccc(/C=C(/C#N)C(=O)NCc3cccnc3)o2)cc1,32.1*,-1.1,-0.1,-2.9,2.3,-2.4
O=C1CC(c2ccc(O)cc2)Oc2cc(O)cc(O)c21 (configuration not stated),26.6,-19.8,-0.6,2.7,2.6,-4.1
O=C(NN=Cc1cccc2ccccc12)c1cccs1,.,.,.,11.0,.,.
COc1ccc(-c2ccc(SCC(=O)NC3CCCC3)nn2)cc1OC,10.9,-2.1,3.0,-8.7,0.1,-2.0
COc1cc(Cn2c3ccc(NC(=O)CC(C)C(F)(F)F)cc3c(=O)n2C)ccc1F (configuration not stated),4.4,.,174.3*,.,.,-2.4
CC(c1ccccc1)n1nnc(COCc2ccccc2)c1C#CCOCc1ccccc1 (configuration not stated),.,.,.,12.5,.,.
CCOC(=O)NN=Cc1sccc1C,.,.,.,3.5,.,.
CCCN1CCN(CCCNC(=O)c2cc3c(s2)-c2c(C)cccc2OC3)CC1,20.7,-9.0,+,11.7,-1.2,-5.7
O=C(NN=Cc1cccs1)c1ccc2ccccc2c1,.,.,.,7.4,.,.
CCCN1CCN(CCCNC(=O)c2cc3c(s2)-c2ccccc2OC3)CC1,29.6,-8.9,+,.,-1.4,-5.2
CNc1ccc(Cl)cc1C(N)=O,8.8,5.0,113.2*,5.9,0.8,-0.2
O=C1CCC(=O)c2oc3ccccc3c2N1,30.9*,7.9,-0.4,17.1,-0.4,-2.5
CCc1nnc(NC(=O)C2CCCN2S(=O)(=O)c2ccc3c(c2)OCCO3)s1 (configuration not stated),.,.,.,2.8,.,.
CCOc1ccc2cc(C(=O)c3ccccc3)c(=O)oc2c1,40.7*,-0.9,2.1,15.7,1.7,0.3
CC1=C(C(=O)OCc2cc(C)on2)N2C(=O)C(NC(=O)OCc3cc(C)on3)C2SC1 (configuration not stated),.,.,.,6.3,.,.
Cc1ccc(-c2nnc(NC(=O)c3ccco3)s2)cc1,22.6,-4.4,1.1,0.6,-0.6,0.3
COc1ccc(Nc2nc(-c3ccccc3)nc3ccccc23)cc1S(=O)(=O)N1CCOCC1,40.3*,-107.4,7.4,-3.8,0.0,-0.7
COc1ccc(C2=CC3=C(Br)C(=O)C(C)(OC(=O)C4CCCC4)C(=O)C3=CO2)cc1 (configuration not stated),17.4,-1.9,-0.9,.,-2.5,10.7*
